The results in this text go back to PubChem BioAssay AID651739 (Broad Institute, 2012).

About 4,100 (73%) of roughly 5,600 compounds were called active. About 4% were inconclusive and are not listed. The set was probably picked from earlier hits. Not all results are given here. A number with no mark means an inactive call.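 The calls were made as follows: active = mean replicate inhibition above about 95% and at least 55% of replicates individually reaching it (limit read from the data); inconclusive = only one of the two criteria is met; inactive = neither criterion is met.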

The test is described as follows: blockers of Trypanosoma cruzi growth in host cells – cell-based, NIH3T3 host, beta-gal parasite, luminescence, cherry-pick, confirmation (AID 651739). Particulars: T. cruzi beta-gal in NIH3T3, GalScreen luminescence, 90 h; at 8.35 µM; active compounds read high.
Turning to `COc1ccc(-c2ccc3c(c2)[C@@H]2[C@@H](CCN2C(=O)Cc2ccccn2)[C@H](CO)N3C)cc1`, the inhibition – broadly, the change of the read-out against control, counted positive when it falls – was 108% (active).
Under `COc1cccc(S(=O)(=O)Nc2ccc3c(c2)[C@H]2C[C@H](CC(=O)NCc4ccc(Cl)cc4)O[C@H](CO)[C@H]2O3)c1` stands 104% (active); under `N#C[C@@H]1[C@@H](c2ccc(C#Cc3cccc(F)c3)cc2)[C@@H](CO)N1C(=O)C1CCC1`, 104% (active); under `CN1C(=O)c2cc(NC(=O)c3cnccn3)ccc2OC[C@@H]2O[C@H](CC(=O)N[C@@H]3CCN(Cc4ccccc4)C3)CC[C@@H]21`, 99.8% (active).
Under `C[C@@H]1CN([C@@H](C)CO)C(=O)c2cc(C#Cc3ccccc3)cnc2O[C@H]1CN(C)C(=O)c1ccccn1` stands 101% (active); under `C[C@H]1CN([C@@H](C)CO)S(=O)(=O)c2ccc(C#Cc3cccc(F)c3)cc2O[C@@H]1CN(C)S(=O)(=O)c1cn(C)cn1`, 102% (active); under `C[C@@H]1CN([C@H](C)CO)C(=O)c2cccc(NC(=O)c3ccc(-c4nccs4)cc3)c2O[C@@H]1CN(C)C(=O)Nc1ccc(C(F)(F)F)cc1`, 104% (active).
Under `CCCN(C)C[C@@H]1Oc2cc(C#Cc3ccc(F)cc3)ccc2S(=O)(=O)N([C@H](C)CO)C[C@H]1C` stands 108% (active); under `C[C@@H]1CCCCO[C@H](CN(C)Cc2ccccc2)[C@@H](C)CN([C@@H](C)CO)C(=O)c2cc(NC(=O)Nc3ccc(F)cc3)ccc2O1`, 101% (active).
On to `Cc1ccc(-c2ccc([C@H]3[C@H](CO)N4CCCCN(Cc5cncnc5)C[C@@H]34)cc2)cc1`, for which the inhibition was 102% (active).
The value for `COCCNC[C@@H]1[C@H](c2ccccc2)[C@H](CO)N1c1nc(C)c(C)s1` was 95.7% (active).
The value for `O=C(C1CC1)N1CCCCN2[C@H](CO)[C@H](c3ccc(-c4cccc(F)c4)cc3)[C@H]2C1` was 99.1% (active); that for `Cc1ccccc1S(=O)(=O)N1CC[C@H]2[C@H](CO)Nc3ccc(-c4cccc(F)c4)cc3[C@H]21` was 105% (active).
The value for `O=S(=O)(c1ccc(F)cc1)N1CCCCN2[C@H](C1)[C@H](c1ccc(C3=CCCCC3)cc1)[C@@H]2CO` was 106% (active).
For the compound `O=S(=O)(Cc1ccccc1)N1CCCCN2[C@@H](CO)[C@@H](c3ccc(-c4ccc(F)cc4)cc3)[C@@H]2C1`, the inhibition was 96.2% (active).
The value for `C[C@@H]1CCCCO[C@H](CN(C)S(=O)(=O)c2ccc(F)cc2)[C@H](C)CN([C@@H](C)CO)C(=O)c2cc(NS(=O)(=O)c3ccccc3)ccc2O1` was 109% (active).
The value for `C[C@@H]1CN([C@H](C)CO)S(=O)(=O)c2ccc(C3=CCCC3)cc2O[C@H]1CN(C)Cc1ccccc1F` was 99.3% (active).
Under `COc1ccc(CN(C)C[C@H]2OCCCC[C@H](C)Oc3ccc(NC(=O)Nc4ccc5c(c4)OCO5)cc3C(=O)N([C@H](C)CO)C[C@@H]2C)cc1` stands 100% (active); under `CCC(=O)N1CC[C@@H]2[C@@H](CO)N(C)c3ccc(-c4cccc(OC)c4)cc3[C@@H]21`, 99.1% (active).
For `C[C@@H]1CN([C@@H](C)CO)S(=O)(=O)c2ccc(C#Cc3ccc(F)cc3)cc2O[C@H]1CN(C)C(=O)c1ccccn1`, the inhibition was 108% (active).
For `COc1ccc(S(=O)(=O)N2CCCCN3[C@H](C2)[C@H](c2ccc(C#CCC(C)C)cc2)[C@@H]3CO)cc1`, the inhibition was 98.1% (active).
The value for `C[C@@H]1CN([C@H](C)CO)C(=O)c2cc(/C=C/c3ccccc3)cnc2O[C@@H]1CN(C)Cc1ccncc1` was 86.1%.
Under `C[C@@H]1CCCCO[C@H](CN(C)Cc2ccccc2)[C@H](C)CN([C@H](C)CO)C(=O)c2cc(NS(=O)(=O)c3ccc(Cl)cc3)ccc2O1` stands 99.5% (active); under `COCC(=O)N(C)C[C@@H]1Oc2ncc(C#Cc3ccccc3OC)cc2C(=O)N([C@@H](C)CO)C[C@H]1C`, 109% (active); under `O=S(=O)(c1ccccc1)N1CC[C@@H]2[C@@H](CO)Nc3ccc(-c4ccccc4F)cc3[C@@H]21`, 103% (active).
Under `C[C@H](CO)N1C[C@H](C)[C@H](CN(C)C(=O)Nc2ccc3c(c2)OCO3)Oc2ncc(C#Cc3cccc(F)c3)cc2C1=O` stands 85.5%; under `C[C@@H]1CCCCO[C@H](CN(C)C(=O)NC2CCCCC2)[C@H](C)CN([C@H](C)CO)C(=O)c2cc(NS(=O)(=O)c3ccc(Cl)cc3)ccc2O1`, 106% (active).
`C[C@H]1CN([C@@H](C)CO)C(=O)Cc2cc(NC(=O)Cc3cn(C)c4ccccc34)ccc2O[C@@H]1CN(C)Cc1ccc(C(F)(F)F)cc1`: the inhibition was 104% (active).
Under `C[C@@H](O)C#Cc1ccc([C@@H]2[C@H](CO)N3CCCCN(S(=O)(=O)c4ccccc4)C[C@@H]23)cc1` stands 62.6%.
Under `Cc1ccc(-c2ccc3c(c2)O[C@H](CN(C)C)[C@@H](C)CN([C@H](C)CO)S3(=O)=O)cc1` stands 88%.
The value for `O=S(=O)(c1ccccc1)N1CC[C@@H]2[C@H]1c1cc(C#Cc3cccc(F)c3)ccc1N[C@@H]2CO` was 97.6% (active); that for `CC(C)CC#Cc1ccc2c(c1)O[C@H](CN(C)Cc1ccncc1)[C@H](C)CN([C@H](C)CO)S2(=O)=O` was 97.8% (active).
Take `C[C@H]1CCCCO[C@@H](CN(C)S(=O)(=O)c2cccs2)[C@@H](C)CN([C@@H](C)CO)C(=O)c2cc(NS(=O)(=O)c3ccc(Cl)cc3)ccc2O1`: the inhibition is 101% (active).
Regarding `CC(=O)NC[C@@H]1[C@@H](c2ccc(-c3ccccc3F)cc2)[C@@H](CO)N1C(=O)C1CC1`, the inhibition is 15.9%.
The value for `C[C@H]1CN([C@@H](C)CO)C(=O)c2cc(NC(=O)Nc3ccc4c(c3)OCO4)ccc2O[C@@H]1CN(C)Cc1ccc(Oc2ccccc2)cc1` was 103% (active); that for `C[C@H](CO)N1C[C@H](C)[C@@H](CN(C)S(=O)(=O)c2ccc(F)cc2)Oc2cc(C3=CCCC3)ccc2S1(=O)=O` was 94.1%.
Under `C[C@@H]1CCCCO[C@H](CN(C)Cc2ccc(Cl)c(Cl)c2)[C@H](C)CN([C@@H](C)CO)C(=O)c2cc(NC(=O)C3CCCCC3)ccc2O1` stands 97.4% (active); under `C/C=C/c1ccc([C@H]2[C@@H](CNC(C)C)N(c3nc(CC)cs3)[C@H]2CO)cc1`, 101% (active).
